HP1b chromo inh – inhibitors of HP1-beta chromodomain binding to methylated histone tails | Potency, µM (highest dose often 114 µM), for inactives: at the top dose activity change, negative = inhibition, usual class: inhibitors | 0.56% of 390,000 active | P83916 | AlphaScreen HP1-beta / biotin-H3K9me3 peptide binding; further: nearly all actives have a fitted effect of over 70% in size
Target sequence (P83916 whole entry, looked up): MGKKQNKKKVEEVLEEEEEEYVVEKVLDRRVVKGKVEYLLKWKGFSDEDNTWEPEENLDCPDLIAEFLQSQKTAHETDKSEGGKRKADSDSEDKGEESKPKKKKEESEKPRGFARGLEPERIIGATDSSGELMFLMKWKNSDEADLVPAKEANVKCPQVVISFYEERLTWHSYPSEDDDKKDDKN
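Compound inhibition of the preformed complex between 50 nM HP1-beta and 50 nM biotinylated H3K9me3 peptide was read by AlphaScreen. Buffer was PBS pH 7.4 with 0.01% Tween-20. Incubations ran 30 min at room temperature, with 10 ug/mL donor/acceptor beads.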
JMJD2A Tudor inh – blocks the human JMJD2A Tudor domain | O75164 | AlphaScreen JMJD2A-Tudor / H3K4me3 peptide binding | Potency, µM (doses to about 114 µM), for the others: at the highest dose activity change, negative = inhibition, hits mostly inhibitors | 4.4% of 390,000 active | AID 504339; further: on the % scale 0 is the no-effect control and ±100 the full control effect; nearly all actives have a fitted effect of over 50% in size
BAZ2B inh – inhibitors of human BAZ2B bromodomain. Potency, µM (highest dose often 114 µM), inactives show at the highest dose activity change, negative = inhibition, actives largely listed as inhibitors. 4.4% of 360,000 active. AID 504333. Q9UIF8. AlphaScreen BAZ2B-H3K14Ac peptide displacement; further: on the % scale 0 is the no-effect control and ±100 the full control effect; nearly all actives have a fitted effect of over 60% in size
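In this displacement format the biotinylated H3(5-23) peptide acetylated at Lys14 serves as ligand at 50 nM, with BAZ2B at 50 nM in PBS pH 7.4 containing 0.01% Tween-20. Donor and acceptor beads are 10 ug/mL final.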
G9a block – G9a (human) methyltransferase inhibition; G9a H3K9 monomethylation, AlphaScreen, 2 h; AID 504332; 8.8% of 350,000 active; Potency, µM (highest dose often 102 µM), inactives show at the highest dose activity, negative = inhibition, usual class: inhibitors; Q96KQ7; further: on the % scale 0 is the no-effect control and ±100 the full control effect; nearly all actives have a fitted effect of over 75% in size
Target sequence (Q96KQ7 913-1193 limits assumed): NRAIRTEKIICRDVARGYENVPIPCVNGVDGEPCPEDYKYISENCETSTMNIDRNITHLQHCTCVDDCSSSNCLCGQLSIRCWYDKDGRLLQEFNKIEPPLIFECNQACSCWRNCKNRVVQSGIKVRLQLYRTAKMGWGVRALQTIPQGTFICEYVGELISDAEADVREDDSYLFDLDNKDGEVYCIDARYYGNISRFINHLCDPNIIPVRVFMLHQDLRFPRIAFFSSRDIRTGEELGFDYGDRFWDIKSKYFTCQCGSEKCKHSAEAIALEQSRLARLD
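AlphaScreen read-out: biotin-H3K9 peptide (500 nM) methylation by 20 nM enzyme with 20 uM SAM, 2 h at room temperature after 15 min compound preincubation; anti-monomethyl H3K9 antibody plus donor/acceptor beads, 10 min dark.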
Sfp PPTase inh – Sfp phosphopantetheinyl transferase inhibition | Potency, µM, without a hit: largest response in the series, negative = inhibition, usual class: inhibitors | Q9F4F7 | 3.5% of 310,000 active | AID 1490 | Biochemical Sfp PPTase activity, qHTS;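 further: the enzyme is Sfp with the accession as filed and its product quenches rhodamine fluorescence; 0% = enzyme reaction without inhibitor and -100% = no enzyme wells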
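Step 1, compound plus 15 nM Sfp-PPTase, 15 min, room temperature. Step 2, add rhodamine-CoA (5 uM) and BHQ-2-YbbR (12.5 uM). Step 3, read 525/598 nm fluorescence at 0 and 30 min.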
L3MBTL1 block – blocks human L3MBTL1. Q9Y468. AlphaScreen L3MBTL1–H3K9me1 peptide binding. Potency, µM (highest dose often 57.1 µM), for inactives: at the top dose activity, negative = inhibition, actives largely listed as inhibitors. 0.66% of 230,000 active. AID 485360; further: on the % scale 0 is the no-effect control and ±100 the full control effect; nearly all actives have a fitted effect of over 60% in size
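First, the protein-peptide complex forms for 30 min at room temperature (L3MBTL1 50 nM, biotinylated H3K9me1 peptide 75 nM). Next, compounds are pin-transferred and incubated 30 min. Finally, AlphaScreen beads are added and read after 30 min.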
Active calls of the source: *; ? = inconclusive; . = no result shown; [ ] = another dose, or the depositor's remark. This is a sample that favours compounds with a hit; in the whole collection about 12% have one here. The call rests on the fitted dose curve; in most records, active means well fitted curve in the direction sought with a large enough effect; inconclusive means small, poorly fitted or top-dose-only effect, or another doubt; inactive means no such curve, though single readings can be large; an effect the other way counts as inactive or inconclusive. Potency means the concentration at half of the fitted maximal effect.

SMILES	HP1b chromo inh	JMJD2A Tudor inh	BAZ2B inh	G9a block	Sfp PPTase inh	L3MBTL1 block
C=CCN(C(=O)CCS(=O)(=O)c1cccc2nsnc12)c1ccccc1	3%	-23%	-4%	45µM*	-15%	.
Cc1cc2oc(=O)cc(-c3ccccc3)c2c(C)c1-c1ccoc1	.	.	.	-7%	-30%	.
COc1ccc(Cl)cc1N/C(N)=N/c1nc(C)cc(=O)[nH]1	24%	?	-12%	20µM*	-13%	4%
COc1ccc2c(c1)CC/C(=C\c1ccc(OC)c(Cn3cccn3)c1)C2=O	-8%	-31%	-34%	?	45µM*	.
NC(=O)CSc1oc(-c2ccco2)nc1S(=O)(=O)c1ccc(Br)cc1	25%	-4%	?	28µM*	-13%	.
O=C1C2CC=C(Cl)CC2C(=O)N1CC1Cc2ccccc2CO1 (stereo not drawn)	30%	-10%	-35%	50µM*	-17%	.
CCCCC(CC)C(=O)Nc1ccc(S(=O)(=O)Nc2nccs2)cc1 (stereo not drawn)	1%	-15%	-28%	?	4%	.
OC(COCc1ccco1)CN1CCN(C(c2ccccc2)c2ccccc2)CC1 (stereo not drawn)	28µM*	1.3µM*	35µM*	-159%	-20%	0%
O=c1oc2cc(OCc3ccc([N+](=O)[O-])cc3)ccc2c2c1CCCC2	41%	3%	-7%	9%[59 µM]	0%	-11%
COCCn1c(CCC(=O)Nc2ccc(OC)c(OC)c2)nc2cccnc21	28%	-6%	9%	3%[59 µM]	.	.
COc1cccc(C2NC(=S)NC3=C2CCc2ccccc23)c1 (stereo not drawn)	-3%	-12%	-6%	7.9µM*	50µM*	-4%
CC1C=CC(C)C(C(=O)O)C1C(=O)O (stereo not drawn)	-5%	45µM*	50µM*	?	15%	.
OC(CN1CCN(Cc2ccccc2)CC1)c1ccc(F)cc1 (stereo not drawn)	54%	-33%	-25%	?	6%	4%
Cc1ccc2c(c1)sc1nc(-c3cc4cc(Cl)ccc4oc3=O)cn12	0%	-20%	3%	9%[59 µM]	.	.
CCc1ccccc1NNC(=O)c1snnc1C	12%	-7%	-12%	2.8µM*	?	0%
COc1ccc(-n2c(Cc3ccccc3)nnc2SCc2ccc([N+](=O)[O-])cc2)cc1	-14%	?	?	50µM*	-15%	-15%
C=CCn1c(Cc2csc(N)n2)nnc1SCC(=O)Nc1ccc(C(=O)OCC)cc1	33%	79µM*	22µM*	17%[59 µM]	15%	?
CC(=O)c1ccc(N2CCOCC2)cc1O	.	.	.	.	18%	.
Cc1ccc(OCC(=O)Nc2ccc(N3CCN(S(C)(=O)=O)CC3)cc2)c(C)c1	36%	-9%	-33%	14%	17%	-14%
COc1ccccc1NC(=O)c1nn(C)c2c1CS(=O)(=O)c1ccccc1-2	46%	7%	-2%	1%[59 µM]	.	.
O=C(CCN1C(=O)/C(=C/c2ccccc2)SC1=S)NCCCN1CCOCC1	4%	-13%	-13%	8%	-4%	.
COc1ccc(/C=N/n2c(-c3cc(C)[nH]n3)n[nH]c2=S)cc1	?	3.5µM*	-27%	2.2µM*	-28%	-6%
CC(=O)N1C(=O)c2cccc3cccc(c23)C(=O)N1C(C)=O	33%	5%	-6%	10%[12.7 µM]	9%	6%[11.4 µM]
COC(=O)c1ccc(C(NC(=O)OCc2ccccc2)/C(I)=C/[C@@H](C)C(=O)NCc2ccc(C)o2)cc1 (stereo partly drawn)	.	.	.	.	40µM*	.
NNc1nc2c(F)cccc2s1	?	89µM*	50µM*	?	?	-17%
SMILES	HP1b chromo inh	JMJD2A Tudor inh	BAZ2B inh	G9a block	Sfp PPTase inh	L3MBTL1 block
COc1ccc(C(=O)/C(C#N)=N/Nc2ccc([N+](=O)[O-])cc2)cc1	?	7.9µM*	7.1µM*	2µM*	-4%	-20%
CCc1cccc(C)c1NC(=O)CSc1nc2ccccc2nc1Cc1ccccc1	21%[57 µM]	-4%	5%	1%[59 µM]	.	.
O=C(Cc1ccc(Br)cc1)NC1CCCc2ccccc21 (stereo not drawn)	27%	-2%	-1%	9%	13%	.
COc1ccc(C(=O)/C=C/c2cn(CC(O)CN3CCc4ccccc43)c3ccccc23)cc1 (stereo not drawn)	-31%	22µM*	?	?	.	.
OCCN(Cc1ccccc1)Cc1ccc(Cl)cc1Cl	?	3.5µM*	?	7.1µM*	-20%	7%
COc1ccc2[nH]c(=O)c(CNc3ccccc3C)cc2c1	-2%	-27%	-1%	10µM*	22µM*	1%
CCCC1(C)C(C#N)C(=O)NC(=O)C1C#N (stereo not drawn)	22%[57 µM]	2%	.	.	.	.
COc1ccc2c(c1)cc1c(=O)n(CC(=O)NC(C)C)nc(C)n12	30%	-1%	-1%	6%[59 µM]	.	.
O=S(=O)(Nc1cccc(-c2ccc(N3CCCCCC3)nn2)c1)c1ccc(F)cc1	39%	?	?	5%	0%	.
Cc1ccc(Cn2c(SCc3ccc(C(=O)O)cc3)nc3cccnc32)cc1	47%	0%	-2%	4%[59 µM]	.	.
Clc1ccc2c(c1)C(C1=NCCN1)c1ccccc1CS2 (stereo not drawn)	32%	-7%	3%	6%[59 µM]	28%	8%
NC(=O)C1CCN(CC(=O)Nc2cc(S(=O)(=O)N3CCOCC3)ccc2N2CCCC2)CC1	20%	-7%	-1%	20µM*	.	1%
COc1ccccc1NS(=O)(=O)c1cc(C(=O)NCc2ccco2)ccc1C	7%	50µM*	-31%	-42%[59 µM]	9%	.
COc1ccc(C(CC(=O)N2CCOCC2)c2c(OC)cc(OC)c3c(-c4ccccc4)cc(=O)oc23)cc1 (stereo not drawn)	9%	56µM*	56µM*	-17%[59 µM]	-14%	.
Cc1ccc(C(=O)NCCC(=O)NCc2ccco2)cc1	33%	-3%	-21%	?	17%	.
COc1ccc(Nc2ccc3cc(S(=O)(=O)N4CCCC4)ccc3n2)cc1OC	22%	?	?	14µM*	.	.
CCc1cccc(C)c1NC(=O)Cn1ccn(-c2ccc(F)cc2)c(=O)c1=O	56%	6%	2%	-7%[59 µM]	.	.
COc1ccc(C)cc1NC(=O)C1CCN(S(=O)(=O)c2ccc3[nH]c4c(c3c2)CCCCC4)CC1	14%	-15%	-15%	-31%[59 µM]	.	.
CCS(=O)(=O)c1ccc2c(c1)N(S(=O)(=O)c1ccc(C)cc1)CC(C(=O)O)O2 (stereo not drawn)	52%	-7%	89µM*	?	33%	0%
CCc1nc(NCCO)c(C#N)c2c1CSC(C)(C)C2	64%	-9%	-7%	.	71µM*	43%
Cn1c(COc2ccccc2)nnc1SCCSc1nnc(COc2ccccc2)n1C	23%	-6%	-2%	16%[12.7 µM]	18%	.
O=C(c1cccn1-c1nnc(N2CCCC2)s1)N1CCN(c2ccc(Cl)cc2)CC1	10%	-23%	?	-33%[59 µM]	.	.
O=C(CN1CCN(C2CCCCC2)CC1)c1ccc2cc[nH]c2c1	21%	-35%	-26%	28µM*	4%	.
Cn1cccc1Cc1nnc(SCC(N)=O)n1CCc1ccccc1	36%	-20%	-26%	45µM*	-2%	-12%
CCc1ccc(NC(=O)CSc2nc3ccsc3c(=O)n2C(C)CC)cc1 (stereo not drawn)	35%	-11%	1%	21%[59 µM]	.	.
COc1cc(OC)c2c(-c3ccccc3)cc(=O)oc2c1C(CC(=O)N1CCCC1)c1ccc(N(C)C)cc1 (stereo not drawn)	?	22µM*	.	.	-13%	.

Assay outcomes as filed in PubChem BioAssay.
